Test results: PubChem BioAssay AID1159580 (chemical genetic matrix, 2015)
Several values for one entry are separate records, joined by “and”; a condition that tells them apart may be missing. Identical values can stand only once. The campaign covered roughly 5,500 compounds. About 2,000 (36%) were called active. Inconclusive results (about 18%) are left out. Rule as the data show it: active = normalized growth mostly below about 0.91 (no sharp cut-off); inconclusive = no clear call, values can overlap the other calls; inactive = mostly above about 0.92. The list shows a part of the results.

Test: chemical genetic growth profiling, strain panel (AID 1159580);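 also: tested at 20 µM; growth read once vehicle control cultures reached saturation at 30 °C; 1 = growth at the plate median or of vehicle wells; lower values mean less growth of the strain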
Conditions: S. cerevisiae deletion strains, growth OD

Measured: normalized growth

CCCCCC(O)C1C(=O)OC(C)C(O)/C=C/C=C/C=C/C=C/C=C(\C)C(O)CC(O)CC(O)CC(O)CC(O)CC(O)CC1O (configuration not stated)
inactive: locus YAL013W, strain DEP1, hits give low values 1.01 | locus YAL021C, strain ccr4, hits give low values 1.01 | locus YAL026C, strain drs2, hits give low values 0.994 | locus YAL030W, strain snc1, hits give low values 0.985 | locus YBL061C, strain skt5, hits give low values 0.982 | locus YBR009C, strain hhf1, hits give low values 0.996 | locus YBR021W, strain FUR4, hits give low values 1.02 | locus YBR023C, strain chs3, hits give low values 0.989 | locus YBR171W, strain sec66, hits give low values 0.982 | locus YBR229C, strain ROT2, hits give low values 1.01 | locus YBR231C, strain swc5, hits give low values 0.992 | locus YBR279W, strain paf1, hits give low values 0.993 | locus YCL011C, strain gbp2, hits give low values 1 | locus YCL016C, strain dcc1, hits give low values 0.986 | locus YCL029C, strain bik1, hits give low values 1.03 | locus YCL061C, strain MRC1, hits give low values 0.992 | locus YCL069W, strain vba3, hits give low values 0.993 | locus YCR088W, strain abp1, hits give low values 0.993 | locus YDL005C, strain med2, hits give low values 0.995 | locus YDL035C, strain GPR1, hits give low values 1.02 | locus YDL040C, strain nat1, hits give low values 0.99 | locus YDL074C, strain BRE1, hits give low values 1.01 | locus YDL101C, strain DUN1, hits give low values 1.01 | locus YDL134C, strain PPH21, hits give low values 1.01 | locus YDL185W, strain tfp1, hits give low values 1.03 | locus YDL192W, strain arf1, hits give low values 1.04 | locus YDR001C, strain nth1, hits give low values 0.983 | locus YDR069C, strain doa4, hits give low values 0.996 | locus YDR101C, strain arx1, hits give low values 1.02 | locus YDR137W, strain rgp1, hits give low values 1.01 | locus YDR150W, strain NUM1, hits give low values 1.02 | locus YDR159W, strain sac3, hits give low values 0.96 | locus YDR162C, strain NBP2, hits give low values 1.02 | locus YDR195W, strain ref2 0.96 | locus YDR297W, strain sur2, hits give low values 1.01 | locus YDR318W, strain mcm21, hits give low values 1.03 | locus YDR334W, strain swr1, hits give low values 0.986 | locus YDR335W, strain msn5, hits give low values 0.985 | locus YDR388W, hits give low values 1.03 | locus YDR392W, strain spt3, hits give low values 0.937 | locus YDR502C, strain sam2, hits give low values 1.01 | locus YEL003W, strain gim4, hits give low values 0.993 | locus YEL037C, strain rad23, hits give low values 1.02 | locus YEL061C, strain CIN8 (second series), hits give low values 0.98 | locus YEL061C, strain CIN8, hits give low values 1 | locus YER015W, strain faa2, hits give low values 0.991 | locus YER016W, strain bim1, hits give low values 0.986 | locus YER110C, hits give low values 1.02 | locus YER111C, strain swi4, hits give low values 0.996 | locus YER155C, strain BEM2 (second series), hits give low values 0.976 | locus YER155C, strain BEM2, hits give low values 1.02 | locus YER167W, strain BCK2, hits give low values 1.04 | locus YFR010W, strain ubp6, hits give low values 0.984 | locus YGL078C, strain dbp3, hits give low values 1.01 | locus YGL086W, strain mad1, hits give low values 1.03 | locus YGL167C, strain pmr1, hits give low values 0.984 | locus YGL173C, strain kem1, hits give low values 0.993 | locus YGL227W, strain vid30, hits give low values 0.989 | locus YGL240W, strain doc1, hits give low values 0.981 | locus YGL248W, strain PDE1, hits give low values 1.01 | locus YGL253W, strain hxk2, hits give low values 1 | locus YGR078C, strain PAC10, hits give low values 1 | locus YGR135W, strain pre9, hits give low values 1.02 | locus YGR229C, strain SMI1, hits give low values 1.02 | locus YGR252W, strain gcn5, hits give low values 1.04 | locus YHR013C, strain ard1, hits give low values 0.966 | locus YHR027C, strain rpn1, hits give low values 0.994 | locus YHR030C, strain SLT2, hits give low values 1.01 and 0.963 | locus YHR079C, strain IRE1 (second series), hits give low values 1.02 | locus YHR079C, strain IRE1, hits give low values 0.959 | locus YHR094C, strain hxt1, hits give low values 1.02 | locus YHR129C, strain ARP1, hits give low values 1 | locus YHR142W, strain chs7, hits give low values 1.01 | locus YHR200W, strain rpn10, hits give low values 1.02 | locus YIL066C, strain RNR3, hits give low values 1.01 | locus YIL073C, strain SPO22, hits give low values 1.12 | locus YIL125W, strain kgd1, hits give low values 1.03 | locus YIR030C, strain dcg1, hits give low values 1.02 | locus YJL092W, strain hpr5, hits give low values 0.985 | locus YJL095W, strain BCK1 (second series), hits give low values 0.988 | locus YJL095W, strain BCK1, hits give low values 1.01 and 0.975 | locus YJL115W, strain asf1, hits give low values 0.991 | locus YJL129C, strain trk1, hits give low values 0.976 | locus YJL134W, strain LCB3, hits give low values 1.01 | locus YJL154C, strain vps35, hits give low values 0.985 | locus YJL164C, strain tpk1, hits give low values 1 | locus YJL166W, strain qcr8, hits give low values 0.997 | locus YJL168C, strain set2, hits give low values 1.02 | locus YJL187C, strain SWE1 (second series), hits give low values 1 | locus YJL187C, strain SWE1, hits give low values 0.995 | locus YJR043C, strain POL32, hits give low values 1.03 | locus YJR066W, strain TOR1, hits give low values 0.939
